Structures are written as SMILES. Compounds without any hit were thinned out: in the full panel of roughly 83,000, 20% have a hit.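 Plates (96-well) were seeded with cells, treated with compound at one concentration, and incubated for 48 hours before percent growth was determined.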 Values without a mark were called inactive. Active and inactive are the calls of the source. How the source made its calls: active means growth percent below 10; inactive means the rest.

Common to all, as to assay: NCI-60 one-dose screen, 48 h (100 = growth as untreated, 0 = no growth, -100 = all killed)
The subject of one test is HT29 colon. As to conditions: 10 µM unless noted.
For a further test, the system named is SNB-75 CNS. The following applies: 10 µM unless noted.
For the next test, the system named is U251 CNS. The following applies: 10 µM unless noted.
Another test concerns PC-3 prostate. As to conditions: 10 µM unless noted.
Another test concerns SK-MEL-5 melanoma. As to conditions: 10 µM unless noted.
The subject of a further test is UACC-62 melanoma. As to conditions: 10 µM unless noted.
The next test concerns LOX IMVI melanoma. As to conditions: 10 µM unless noted.
Another test concerns SK-MEL-28 melanoma. As to conditions: 10 µM.
A further test deals with SK-MEL-2 melanoma. The following applies: 10 µM unless noted.
A further test has as its system SN12C renal. The following applies: 10 µM unless noted.
Another test relates to UO-31 renal. The following applies: 10 µM unless noted.
The subject of a further test is TK-10 renal. As to conditions: 10 µM unless noted.
The subject of another test is ACHN renal. As to conditions: 10 µM unless noted.
The next test concerns CAKI-1 renal. The following applies: 10 µM unless noted.
The subject of the next test is A498 renal. As to conditions: 10 µM unless noted.
Another test has as its system CCRF-CEM leukemia. As to conditions: 10 µM unless noted.
For another test, the system named is MOLT-4 leukemia. The following applies: 10 µM unless noted.
Another test deals with SR leukemia. The following applies: 10 µM unless noted.
The next test deals with SNB-19 CNS. As to conditions: 10 µM unless noted.
The next test deals with EKVX NSCLC. The following applies: 10 µM unless noted.

On to `Cc1cc(Nc2ccc(OCc3ccccc3)cc2)nc2cc(O)ccc12`, for which the growth in the test on HT29 colon was 2.05% (active); in the test with SNB-75 CNS it was 81.6%; in the test on U251 CNS, 10.2%; in the test on PC-3 prostate, 53.5%; in the test on SK-MEL-5 melanoma it was 9.21% (active); in the test on UACC-62 melanoma, 71.7%. Besides, the growth in the test on LOX IMVI melanoma was 13.3%; in the test with SK-MEL-28 melanoma it was 59.2%; in the test on SK-MEL-2 melanoma it was 70.4%; with SN12C renal, 78.2%; with UO-31 renal it was 44.9%; with TK-10 renal, 73.4%. The growth with ACHN renal was 73.8%; in the test with CAKI-1 renal, 72.3%; in the test on A498 renal, 95.8%; with CCRF-CEM leukemia it was 8.27% (active); with MOLT-4 leukemia, 26%; in the test with SR leukemia, -17.5% (active).

In the case of `COC(=O)[C@@H]1CCCN1C(=O)[C@H]1CCCN1C(=O)[C@@H](Cc1c[nH]c2ccccc12)NC(=S)Nc1cc(C(F)(F)F)cc(C(F)(F)F)c1`, the growth with HT29 colon was 33%; with SNB-75 CNS, 46.6%; in the test with SNB-19 CNS, 37.6%; in the test with PC-3 prostate, 32.4%; with UACC-62 melanoma it was 48.5%; in the test on LOX IMVI melanoma it was 38.8%. In addition, the growth is 55.7% in the test on SK-MEL-28 melanoma; 55.3% in the test with SK-MEL-2 melanoma; 44.4% in the test on SN12C renal; 28.3% with UO-31 renal; 78.7% in the test on TK-10 renal; 37.2% in the test on ACHN renal. The growth in the test with CAKI-1 renal is 22%; in the test on A498 renal, 57.7%; in the test on MOLT-4 leukemia it was 16.3%; in the test on SR leukemia, 5.25% (active).

`O=C(/C=C/c1ccccn1)c1ccc(OCc2nnc(-c3ccc(Cl)cc3)o2)cc1`: the growth in the test with HT29 colon is -62.5% (active); in the test on SNB-75 CNS, 50.8%; in the test on SNB-19 CNS, 52.3%; in the test with PC-3 prostate, 58.9%; in the test with UACC-62 melanoma, 49.3%; with LOX IMVI melanoma, -92.1% (active). The growth in the test with SK-MEL-28 melanoma is 53.8%; in the test with SK-MEL-2 melanoma, 98.6%; with SN12C renal, 33.2%; with UO-31 renal, -90.1% (active); in the test with TK-10 renal it was 16.6%; in the test on ACHN renal, 27.3%. In addition, the growth with CAKI-1 renal was -25.7% (active); with A498 renal, 88.3%; with SR leukemia it was -11.7% (active).

As to `COc1cc(NC(=O)CCSc2nc3ccccc3c(=O)n2Cc2ccccc2)cc(OC)c1OC`, the growth was 97.1% with HT29 colon; 55.7% with SNB-75 CNS; 91.6% in the test on U251 CNS; 66.9% in the test with PC-3 prostate; 87.4% in the test on SK-MEL-5 melanoma; 64.8% with UACC-62 melanoma. In addition, the growth is 82% in the test on LOX IMVI melanoma; 102% in the test on SK-MEL-28 melanoma; 84.4% in the test with SK-MEL-2 melanoma; 82.9% in the test on SN12C renal; 45.7% in the test with UO-31 renal; 108% in the test with TK-10 renal. Moreover, the growth in the test with ACHN renal was 78.5%; in the test on CAKI-1 renal, 72.5%; in the test on A498 renal, 64.6%; in the test with CCRF-CEM leukemia, 74.5%; in the test with MOLT-4 leukemia it was 69.3%.

Take `CN1CCN(Cc2ccc(C(=O)Nc3cncc(C#Cc4cnc5cccnn45)c3)cc2C(F)(F)F)CC1`: the growth in the test with HT29 colon was 23%; in the test with SNB-75 CNS it was 96.9%; with U251 CNS it was 65.2%; with PC-3 prostate, 60.4%; with SK-MEL-5 melanoma, 74.3%; in the test on UACC-62 melanoma it was 74.2%. The growth in the test on LOX IMVI melanoma is 56%; with SK-MEL-28 melanoma, 67%; with SK-MEL-2 melanoma, 31.8%; with EKVX NSCLC, 75%; with SN12C renal it was 48.1%; with UO-31 renal, 21.5%. Moreover, the growth in the test on TK-10 renal is 82.8%; in the test on ACHN renal, 25.6%; with CAKI-1 renal, 13.9%; in the test with A498 renal, 11.3%; in the test with CCRF-CEM leukemia it was 32.6%.

With `CC1=CCC(OC(=O)C(C)(C)CCC(O)(C(=O)OC2(C(C)C)CCC3(C)OC3C2)C(C)C)(C(C)C)CC1` (stereo not given), the growth was -70.2% (active) with HT29 colon; -98% (active) in the test with SNB-75 CNS; -97.2% (active) in the test with SNB-19 CNS; -98.8% (active) in the test with U251 CNS; -97.2% (active) in the test on SK-MEL-5 melanoma; -94.2% (active) in the test on UACC-62 melanoma. Further, the growth with LOX IMVI melanoma is -90.5% (active); in the test with SK-MEL-28 melanoma it was -96.9% (active); with SK-MEL-2 melanoma, -91.6% (active); with EKVX NSCLC it was -63% (active); in the test with SN12C renal, -43.8% (active); with UO-31 renal, -99.2% (active). Also, the growth in the test on TK-10 renal was -99.2% (active); in the test with ACHN renal, -94.8% (active); with A498 renal it was -83.1% (active); in the test on CCRF-CEM leukemia it was -19.2% (active); with SR leukemia, 11.3%.

For `Cn1cc(-c2ccc3ncc(-c4ccc(CC(=O)Nc5cc(C(C)(C)C)no5)cc4)nc3c2)cn1`, the growth in the test with HT29 colon was 51.6%; with SNB-75 CNS it was 43.7%; in the test on U251 CNS, 40.8%; in the test with PC-3 prostate, 49.7%; in the test on SK-MEL-5 melanoma, 28.7%; with UACC-62 melanoma, 42.6%. Moreover, the growth in the test with LOX IMVI melanoma is 45.7%; in the test on SK-MEL-28 melanoma, 53.2%; in the test on SK-MEL-2 melanoma it was 38.1%; in the test on EKVX NSCLC, 50%; with SN12C renal it was 26.8%; in the test on UO-31 renal, 2.84% (active). Besides, the growth is 50.8% in the test on TK-10 renal; 15.2% with ACHN renal; 16.6% in the test on CAKI-1 renal; 17.9% in the test on A498 renal; 50.6% with CCRF-CEM leukemia; 30.7% in the test on MOLT-4 leukemia. Besides, in the test on SR leukemia, the growth was 16%.

`O=c1oc2ccc(I)cc2c(=O)n1-c1ccc(Cl)cc1F`: the growth is 63.6% with HT29 colon; -12.3% (active) with SNB-75 CNS; 0.686% (active) in the test with U251 CNS; -0.803% (active) with PC-3 prostate; -87.2% (active) in the test on SK-MEL-5 melanoma; -15.8% (active) in the test on UACC-62 melanoma. The growth was 13% with LOX IMVI melanoma; 10.9% in the test on SK-MEL-28 melanoma; -28.6% (active) in the test with SK-MEL-2 melanoma; 9.47% (active) with EKVX NSCLC; 2.21% (active) with SN12C renal; 2.47% (active) in the test on UO-31 renal. The growth in the test with TK-10 renal is 10.5%; in the test with ACHN renal, 3.57% (active); with CAKI-1 renal, -16.9% (active); in the test with A498 renal it was -68.3% (active); in the test with MOLT-4 leukemia it was -11.1% (active).

Regarding `Cc1ccc(C2CC(c3ccc(Nc4nc(NCCO)nc(Nc5ccc(Cl)cc5)n4)cc3)=NN2c2cc(Cl)cc(Cl)c2)cc1` (stereo not given), the growth in the test on HT29 colon is 107%; in the test on SNB-75 CNS, 85.2%; in the test on U251 CNS it was 97.4%; in the test with PC-3 prostate, 98.9%; in the test with SK-MEL-5 melanoma, 92.4%; in the test on UACC-62 melanoma it was 89.5%. Besides, the growth was 98.7% in the test with LOX IMVI melanoma; 105% with SK-MEL-28 melanoma; 122% in the test on SK-MEL-2 melanoma; 82.7% with EKVX NSCLC; 96.4% in the test with SN12C renal; 70.4% with UO-31 renal. Also, the growth is 113% with TK-10 renal; 95.3% with ACHN renal; 73.5% in the test on CAKI-1 renal; 79.1% in the test on A498 renal; 96.8% in the test with CCRF-CEM leukemia; 93.7% in the test with MOLT-4 leukemia. Moreover, the growth in the test on SR leukemia was 107%.

(Values after PubChem BioAssay (NCI).)
